Measured values taken from the supplement of paper PMC10338343.
± gives the standard deviation.

These sequences were tested on EfPiwi piRISC loaded with L1MC piRNA (26 nt) (assay: pre-steady-state target cleavage rate (min^-1); auxiliary factor: 500 nM Ephydatia muelleri Gtsf1; guide: L1MC piRNA 5'p-UAACUAAAUACUAUGCAAGCUGUAGG; MIWI and MILI are mouse PIWI proteins and EfPiwi is from a freshwater sponge; tags in brackets are library labels; higher = faster piRNA-guided slicing of the target).
Summary of the method: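 Sequencing of uncleaved targets, normalised to depth and to weakly complementary targets, was the readout of this Cleave-'n-Seq assay. A transcribed, DNA-blocked target RNA library (0.1 nM) was mixed with 1 nM active affinity-purified piRISC carrying one synthetic guide, with or without 500 nM GTSF1 partner protein, in HEPES–potassium acetate buffer at 33 °C for 0–8 or 0–960 min. Three trials were pooled, k3 was capped at 0.0001 min^-1, and a burst-and-steady-state fit gave the pre-steady-state cleavage rate.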

Sequence	pre-steady-state target cleavage rate
UCCUGGAACAGCUUGCAUAGUAAAUAGUUA	0.00589 ± 0.0023
UCCUGGAUCAGCUUCCAAAGUAUUUAGUUA	0.00404 ± 0.0027
UCCUGCUACAGCUAGGAUAGUAUUUAGUUA	0.011 ± 0.0037
UCCUGGAUCAGCUCUGCAUAGUAUUUAGUUA	0.101 ± 0.023
UCCUGGAUCAGCUUGCAUAGUAUUGUAGUUA	0.00652 ± 0.0027
UCCUGGAACAGCUUGCAUAGUAUUUACGUUA	0.00579 ± 0.0024
UCCUGGUACAGCUUGCAUAGUAUUUACGUUA	0.00346 ± 0.0025
UCCUGGUACAGCUUGCAUAGUUUUUAGUAA	0.00728 ± 0.0027
UCCUGCAACACCUUGCAUAGUAUUUAGUUA	0.0123 ± 0.0034
UCCUGGUACAGCUAGCAUAGUAUUUAGUUA	0.0085 ± 0.0027
UCCUGGAUCAGCUUGCAUAGUAUUUAGUGA	0.0182 ± 0.0068
UCCUCCUACAGCUUGCAUAGUAGUUUAGUUA	0.0131 ± 0.0052
UCCUCCUACAGCGUGCAUAGUAUUUAGUUA	0.1 ± 0.026
UCCUGGAUCAGCUUGCAUAGUAUUUAGUUC [g2:g22:cont:t1C]	0.0501 ± 0.011
UCCUCCUAGUCCUUGCAUAGUAUUUAGUAA	0.00549 ± 0.0034
UCCUGGAGCAGCUUGCAUAGUAUUUAGUUA	0.101 ± 0.024
UCCUGGAUGUGCUUAGCAUAGUAUUUAGUUA	0.00497 ± 0.0028
UCCUGCAACAGCUUGCAAAGUAUUUAGUUA	0.022 ± 0.0052
UCCUGGAUCAGCUUGGAUAGUAAUUAGUUA	0.00256 ± 0.0025
UCCUGGAUGUGCUUGCAUAGUAUUUAGGUUA	0.00262 ± 0.0021

Sequence	pre-steady-state target cleavage rate
UCCUGCUACAGCUUGCAUAGUAUUUAUGUUA	0.00419 ± 0.0019
UCCUGGUACAGCUUGCAAAGUAUUUAGUUA	0.0101 ± 0.0035
UCCUGGAUGUGCUUGCAUAGUACUUAGUUA	0.00522 ± 0.0031
UCCUGCUACAGGAUGCAUAGUAUUUAGUAA	0.00317 ± 0.0021
UCCUCGAUCAGCUUGCAUAGUAUUUAGUAA	0.00989 ± 0.0033
UCCUGGAUGUGCUCUGCAUAGUAUUUAGUUA	0.00925 ± 0.0031
UCCUGGUACAGCUUCGCAUAGUAUUUAGUUA	0.038 ± 0.0086
UCCUCCUACAGGUUGCAUAGUUUUUAGUUA	0.00915 ± 0.0022
UCCUGCUCCAGCUUGCAUAGUAUUUAGUUA	0.0877 ± 0.024
UCCUCAUACAGCUUGCAUAGUAUUUAGUUA	0.234 ± 0.064
UCCUCCCACAGCUUGCAUAGUAUUUAGUUA	0.128 ± 0.029
UCCUCUCUACAGCUUGCAUAGUAUUUAGUUA	0.0164 ± 0.006
UCCUGGAUGAGCUUGCAUAUUAUUUAGUUA	0.00658 ± 0.0032
UCCUGAUACAGCUUGCAUAGUAUUUAGUUA	0.0427 ± 0.014
UCCUCCUACAGCUAGCAUAGUAAUUAGUUA	0.00535 ± 0.002
UCCUCCUUCAGCUUGCAUAGUAUAUAGUUA	0.0124 ± 0.0058
UCCUCCUACAGCUUGGUUAGUAUUUAGUAA	0.00533 ± 0.0032
UCCUGGUACAGCUUGGAUAGUAUAUAGUUA	0.00702 ± 0.0025
UCCUGGAUGUGCUGCAUAGUAUUUAGUUA	0.00571 ± 0.0034
UCCUGGAAUCAGCUUGCAUAGUAUUUAGUUA	0.0198 ± 0.0068
